The source of these data is PubChem BioAssay (NCI).

This is part of a sample that, as a whole, favours compounds with a hit. Of some 83,000 tested, about 20% had one in any assay.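 Interpretation: 100, growth as untreated; towards 0, rising growth inhibition; 0, no net growth; 0 to -100, cell death. Compounds scoring below 10 were considered active.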 Unmarked numbers belong to inactive results. The source made the active and inactive calls.

This assay has as its system HL-60(TB) leukemia. Nature of the assay: NCI-60 one-dose screen, 48 h (100 = growth as untreated, 0 = no growth, -100 = all killed). Conditions: 10 µM unless noted.
Consider `CCOC(=O)C(Cc1ccccc1)n1c(O)c(C=Nc2ccc(C(=O)OCCN(CC)CC)cc2)sc1=O` (centres undefined), for which the growth was 97.8%.

`Cc1cc(Nc2nc(N[C@@H](C)c3ncc(F)cn3)ncc2Cl)n[nH]1`: the growth is 54.2%.

With `CCc1nn2c(-c3ccc(Cl)cc3C)c(-c3cc(OC)c(OC)c(OC)c3)nc2s1`, the growth is 73.6%.

`O=C(Nc1ccc(Nc2ccncc2)cc1)c1ccc([N+](=O)[O-])cc1`: the growth is -75.2% (active).

With `Oc1cccc(-c2nc(-c3n[nH]c(=S)n3-c3ccccc3)cc3c2[nH]c2ccccc23)c1`, the growth is 4.29% (active).

`CC(C)c1ccc(-n2c(=S)[nH]c3sc4cc(O)ccc4c3c2=O)cc1`: the growth was 99.4%.

As for `CCNc1nc(O)c(/C=C2\C=Nc3ncccc32)s1`, the growth is -22.4% (active).

Take `N=c1sc(Cc2cc(Cl)ccc2Cl)cn1CC(=O)c1ccccc1`: the growth was 29.6%.

As to `CC(C)C1(C(C)C)NC(=O)NC1=O`, the growth was 95.1%.

With `O=C(/C=C/c1ccccc1Br)c1cccc(OCCCCOc2cccc(C(=O)/C=C/c3ccccc3Br)c2)c1`, the growth was 92%.

Take `CN1C(=O)N(C)C2C1NN=c1s/c(=C\c3ccc(F)cc3)c(=O)n12` (centres undefined): the growth was -22.4% (active).

Turning to `CCN(CC)c1ccc2nc3c4ccccc4c(=NC(=O)c4ccccc4-c4c5ccc(N(CC)CC)cc5[o+]c5cc(N(CC)CC)ccc45)cc-3oc2c1`, the growth was -69.7% (active).

As for `COCCn1cc(-c2csc(-c3c[nH]c4ccc(F)cc34)n2)c2cccnc21`, the growth was 13.9%.

In the case of `CCc1ccc(C2=C/C(=C/c3ccccc3)C(=O)N2CCc2ccc(S(N)(=O)=O)cc2)cc1`, the growth is 100%.
